This is a sample that favours compounds with a hit; in the whole collection about 12% have one here.
Arbovirus inh = arbovirus infection inhibition. arbovirus infection cell-based antiviral screen. inhibition, % at 10 µM. actives 0.37% (n = 200,000); in the data active means inhibition above about 30%
Lmaj promast = Leishmania major promastigote growth inhibition; inhibition, % at 10 µM; actives 9% (n = 200,000); Leishmania major promastigotes, resazurin fluorescence viability; in the data active means inhibition above about 50%;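 further: promastigotes grown with compound for 44 hours at 28 °C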
WT yeast gro inh = growth inhibition of WT yeast, mitochondrial fusion screen. AID 1362. mitochondrial fusion phenotypic screen, WT strain. inhibition, % at 10 µM. actives 2.1% (n = 190,000); in the data active means inhibition above about 58%; tested in S. cerevisiae
CHOP inhibitor = blocks CHOP induction under ER stress; actives 3.8% (n = 220,000); CHO-K1 CHOP-promoter luciferase, tunicamycin-induced, 15-18 h; AID 2732; inhibition, % at 10 µM;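 active means compounds that reduced the stress-induced luciferase reporter signal by more than about 70% of percent inhibition, limit read from the data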
Large screens that a line does not name were inactive.

O=[N+]([O-])c1cc(C(F)(F)F)cc([N+](=O)[O-])c1NCCCN1CCOCC1	none
Cc1cccc(/C=C(\c2nc3ccccc3[nH]2)S(=O)(=O)c2ccccc2)c1	Lmaj promast 100
CCCOc1ccc(NC(=O)OC2CCN(C)CC2)cc1	none
O=C1c2ccccc2C(=O)N1CCCN1CCN(CCCN2C(=O)c3ccccc3C2=O)CC1	none (no result: Arbovirus inh, WT yeast gro inh, CHOP inhibitor)
COc1ccc(OC)c(NC(=O)COC(=O)/C=C/c2c(C)nn(C3CCS(=O)(=O)C3)c2Cl)c1 (centres undefined)	none
COc1ccc(S(=O)(=O)NCC(c2cccnc2)N2CCN(C)CC2)cc1C (centres undefined)	none
CCOC(=O)c1c(C)nc2c(c1-c1ccc(OC)c(OC)c1)C(=O)c1ccccc1-2	CHOP inhibitor 85
CN(C)CC#CCC(O)(c1ccccc1)c1ccccc1	none (no result: Arbovirus inh, Lmaj promast, WT yeast gro inh)
O=[N+]([O-])c1ccc(Cl)cc1NCCCN1CCOCC1	Lmaj promast 59.2
CC(C)c1csc(CN2CCN(CCc3ccccc3)C(CCO)C2)n1 (centres undefined)	Lmaj promast 88.8
C=CCc1cccc(CNc2nc3ccccc3n2CCC)c1O	WT yeast gro inh 59
COc1cc(S(=O)(=O)NCCCN2CCOCC2)ccc1Cl	Lmaj promast 92.9
CCC1=NNc2cccc3c(OC)ccc1c23	Lmaj promast 100
CC(/C=C/c1ccc(OCc2ccccc2)cc1)=N\O	Lmaj promast 83
CCCC(C)NC(=O)COc1ccc(S(=O)(=O)c2ccc(OCC(=O)NC(C)CCC)cc2)cc1 (centres undefined)	none
O=C(O)c1ccc(/C=N/Nc2ccc(S(=O)(=O)N3CCCC3)cc2[N+](=O)[O-])cc1	none (no result: Arbovirus inh, Lmaj promast, WT yeast gro inh)
COc1ccc(-c2csc(-c3cccnc3)n2)cc1C	Lmaj promast 80
Nc1nc(-c2cccc(Br)c2)cs1	WT yeast gro inh 71
Cc1ccc(C)c(S(=O)(=O)Nc2cc(SCC(=O)O)c(O)c3ccccc23)c1	Lmaj promast 100
CC(=O)c1ccc(NC(=S)NC(C)c2ccc(Cl)cc2Cl)cc1 (centres undefined)	WT yeast gro inh 83.9, CHOP inhibitor 72.9
CC(Sc1nc(N)cc(=O)[nH]1)C(=O)Nc1cccc(Cl)c1 (centres undefined)	Lmaj promast 56
O=C(c1ccncc1)N1CCN(c2cccc(C(F)(F)F)c2)CC1	none
COc1ccc(-c2cc(C(=O)N3CCc4ccccc4C3)no2)cc1	none
CCOC(=O)c1c(C)[nH]c(-c2csc(N)n2)c1C	none
CSc1ncccc1C(=O)NC(C)C1CC2CCC1C2 (centres undefined)	none
CCC(Sc1nc2ccc(C)cc2[nH]1)C(=O)O (centres undefined)	none
CCSc1n[nH]c2nc3c(c(=O)n12)C1(CCCC1)Cc1ccccc1-3	CHOP inhibitor 87.9
O=C(Nc1ccc(Cl)c(S(=O)(=O)Nc2ccccc2Cl)c1)c1cccs1	Lmaj promast 77.2, WT yeast gro inh 83.8
C/C(=N\NC(=O)c1n[nH]c2c1CCC2)c1cccs1	CHOP inhibitor 86 (no result: Arbovirus inh, Lmaj promast, WT yeast gro inh)
CCN(CC)CCN1CCn2c3c(c4cc(C)ccc42)CCCC31 (centres undefined)	Lmaj promast 100.1
Cc1ccc(SC(c2ccccc2)C(Cn2cncn2)C(=O)c2ccccc2)cc1 (centres undefined)	none
O=C(CSc1nc2cc(Cl)ccc2o1)c1cccs1	Lmaj promast 57
CCc1ccc(-c2nc(CN3CCC(C(=O)N4CCN(c5ccccn5)CC4)CC3)c(C)o2)cc1	Lmaj promast 84
CCC(C)n1cnc2c(c1=O)c1nc3ccccc3nc1n2Cc1ccc(OC)cc1 (centres undefined)	WT yeast gro inh 65
Cc1ccc(C(=O)CC(=O)COc2ccc(Cl)cc2)cc1	Lmaj promast 66, CHOP inhibitor 93
CN1C2C=C3C(C#N)=C(N)C(C#N)(C#N)[C@@H](c4ccc(Cl)cc4)[C@@H]3C1CC2 (some centres undefined)	none
O=[N+]([O-])c1cc(C(F)(F)F)ccc1NCCCN1CCOCC1	Lmaj promast 87.7
O=C(COC(=O)c1cc[n+]([O-])cc1)Nc1cccc(Cl)c1Cl	none
CCCCn1c(NCc2ccc3c(c2)OCO3)nc2ccccc21	none
CCOC(=O)c1ccc(N2CCN(c3ccccc3F)CC2)c(NC(=O)Nc2ccccc2)c1	Arbovirus inh 31, Lmaj promast 97
COc1cc(C2N(c3ccccc3)CCN2c2ccccc2)cc(OC)c1OC	none
CCOC(=O)c1cc2c(=O)n3ccccc3nc2n(Cc2ccco2)c1=NC(=O)c1ccccc1OC	CHOP inhibitor 71.7
Cc1ccc(-n2nnnc2SCC(=O)Nc2nc(-c3ccc(F)cc3)cs2)cc1C	none
COc1cccc(/C=C2\N=C(SC)SC2=O)c1OC	none
COc1ccc(C2=CC3=C(Br)C(=O)C(C)(O)C(=O)C3=CO2)cc1 (centres undefined)	CHOP inhibitor 95 (no result: Arbovirus inh, Lmaj promast, WT yeast gro inh)
CCCNC(=S)N(Cc1ccccc1)Cc1nc2ccccc2c(=O)[nH]1	none
CSc1cccc(NS(=O)(=O)c2ccc(F)cc2)c1	Lmaj promast 55
COc1ccccc1N(CC(=O)NCc1ccccc1)C(=O)CCC(=O)Nc1cc(C)ccn1	none
O=C1NCC(c2ccccc2)C1C(=O)N/N=C/c1ccc(Cl)s1 (centres undefined)	none
CCCCCc1nc2ccccc2c(=O)n1NC(=O)c1c(O)c2cccc3c2n(c1=O)CCC3	none (no result: Arbovirus inh, WT yeast gro inh, CHOP inhibitor)
Cc1nc(NC(=O)/C=C/c2ccc(C(C)(C)C)cc2)sc1C(=O)N(C)C	Lmaj promast 61
N#Cc1ccc(C(=O)OCC(=O)Nc2ccc(S(N)(=O)=O)cc2)cc1	none (no result: Arbovirus inh, Lmaj promast, WT yeast gro inh)
O=C(O)c1c(NC(=O)c2cccc3ccccc23)sc2c1CCC2	Arbovirus inh 54.9
O=C(COc1cccc(OC(F)F)c1)Nc1ccc(SC(F)F)cc1	CHOP inhibitor 93.9
Cn1ccnc1/C(=N\NC(=O)c1ccccc1)c1cccc([N+](=O)[O-])c1	none
COc1ccc(Cl)cc1N=Cc1c(O)cc(C)oc1=O	none (no result: Arbovirus inh, WT yeast gro inh, CHOP inhibitor)
Cc1ccc(C)c(S(=O)(=O)NC(C)C(=O)Nc2ccc(-c3nc4ccccc4s3)cc2)c1 (centres undefined)	CHOP inhibitor 80
Cc1cccc(NC(=S)N(Cc2ccco2)C(C)c2cccs2)c1 (centres undefined)	WT yeast gro inh 72.1
COc1ccc(C(=O)Nc2ccc(Oc3nc(C)nc4sc(-c5ccccc5)cc34)cc2)cc1OC	CHOP inhibitor 81
CCn1c(=S)sc2c(=O)n(-c3ccccc3)c(SC)nc21	Lmaj promast 87.1
CCOc1cc(/C=C2/C(=N)N3C=CSC3=NC2=O)ccc1OCCCOc1ccccc1C	CHOP inhibitor 85
CN(C)C(=O)N1CCN(C(=O)N2CCOCC2)CC1	none
COc1ccc(CC2(CO)CCN(C(C)Cc3ccc(Cl)cc3)CC2)cc1 (centres undefined)	Lmaj promast 86.2
Cc1ccccc1N(CC(=O)N/N=C/c1ccc(Cl)cc1)C(=O)c1ccccc1	Lmaj promast 68, CHOP inhibitor 72
CC(=O)Nc1ccc(-c2csc(Nc3ccccn3)n2)cc1	none (no result: Arbovirus inh, Lmaj promast, WT yeast gro inh)
C=C1CCN([C@H](C(=O)NCc2ccccc2)C(C)C)S(=O)(=O)c2ccccc21	none (no result: Arbovirus inh, Lmaj promast, WT yeast gro inh)
CCCN1Cc2cccc(C(=O)N3CCN(c4cc(Cl)ccc4C)CC3)c2C1=O	Arbovirus inh 47, Lmaj promast 97
O=C(COC(=O)C1CCC1)Nc1ccc(Oc2ccccc2)cc1	Lmaj promast 67
Cc1c(NC(=S)Nc2cccc(Cl)c2)c(=O)n(-c2ccccc2)n1C	none
Cc1ccc(C(=O)c2cn[nH]c2-c2cc(Cl)ccc2O)cc1	Lmaj promast 98
